Compounds with a hit are over-represented: about 11% of the library has one in this group of screens.
Pf growth 48h: Primary qHTS for delayed death inhibitors of the malarial parasite plastid, 48 hour incubation. P. falciparum luciferase growth in erythrocytes, 48 h. Potency, µM (highest dose often 28.7 µM), inactives show top-dose activity change, negative = inhibition, most hits filed as inhibitors. actives 5.9% (n = 310,000); further: on the % scale 0 is the no-effect control and ±100 the full control effect
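Compounds are pin-transferred into medium, infected erythrocytes (2% hematocrit, 0.1% parasitemia final) are added, and plates sit one parasite generation at 37 C in 5% CO2. Detection reagent is then added and luminescence measured.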
AMA1-RON2 inh: qHTS for Inhibitors of AMA1-RON; Towards Development of Antimalarial Drug Lead: Primary Screen; Plasmodium falciparum AMA1 (3D7) - RON2 peptide interaction; AlphaScreen AMA1-biotinylated RON2 peptide binding; Potency, µM (titrated, usually from 58.2 µM), for the others: at the top dose activity change, negative = inhibition, hits mostly inhibitors; actives 0.2% (n = 360,000); AID 720542, 2013;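 further: 0% = vehicle wells and -100% = peptide control; nearly all actives have a fitted effect of over 45% in size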
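AMA1 (3D7) with his tag at 25 nM final met compounds first, then biotinylated RON2 peptide at 25 nM; detection used donor plus acceptor beads, 10 µg/mL apiece, read by AlphaScreen after 30 min at room temperature.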
Sm TGR inh: qHTS Assay for the Inhibitors of Schistosoma Mansoni Peroxiredoxins; purified TGR, DTNB reduction, TNB absorbance 405 nm; Schistosoma mansoni thioredoxin glutathione reductase (TGR), Q962Y6; actives 3% (n = 360,000); Potency, µM (highest dose often 114 µM), without a hit: top-dose activity change, negative = inhibition, most hits filed as inhibitors; further: on the % scale 0 is the no-effect control and ±100 the full control effect; nearly all actives have a fitted effect of over 60% in size
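TGR 20 nM + NADPH 100 uM (dispensed conc.), cpd preinc 15 min RT; start with NADPH (500 uM addition) then DTNB (15 mM addition). Kinetic TNB absorbance, 405 nm filter. Four-parameter Hill fit across titration.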
NS1 inh: qHTS Assay for Inhibitors of Influenza NS1 Protein Function; Potency, µM (highest dose often 46.1 µM), for the others: at the top dose activity, positive = more growth; actives 0.4% (n = 270,000); AID 2326, 2010; calls by dose curve; further: actives are rising curves; nearly all actives have a fitted effect of over 50% in size
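Compounds were scored for reversing the slow growth caused by influenza A NS1 in S. cerevisiae, measured by optical density at 600 nm. Assay medium contained 2% galactose at pH 6.0; NS1-free yeast of the same strain were the positive control.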
Pf growth 96h: Primary qHTS for delayed death inhibitors of the malarial parasite plastid, 96 hour incubation. actives 6.9% (n = 320,000). P. falciparum luciferase reporter growth, 96 h. Potency, µM (series often up to 28.7 µM), for the others: at the top dose activity change, negative = inhibition, hits mostly inhibitors. AID 504834, 2011; further: on the % scale 0 is the no-effect control and ±100 the full control effect
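Two-generation exposure (96 h) targets delayed-death phenotype. Reporter parasites carrying integrated firefly luciferase, in red cells at 2% hematocrit and 0.05% parasitemia final, kept at 37 C, 5% CO2; luminescence loss indicates inhibition.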
* hit, by the source's call; ? = inconclusive; / = not tested or not shown; [ ] = remark or other dose. Unless noted, the call rests on the fitted dose curve; in most records, active means well fitted curve in the direction sought with a large enough effect; inconclusive means small, poorly fitted or top-dose-only effect, or another doubt; inactive means no such curve, though single readings can be large; an effect the other way counts as inactive or inconclusive. Potency means the concentration at half of the fitted maximal effect.

SMILES | Pf growth 48h | AMA1-RON2 inh | Sm TGR inh | NS1 inh | Pf growth 96h
CCc1ccc(CN(C)C(=O)CC2C(=O)NCCN2Cc2ccoc2)cc1 (stereo not given) | 0.0% | 1.3% | 17.8µM* | 1.4% | ?
Cc1ccc(CN(C(=O)COc2ccc(C(C)(C)C)cc2)C2CCS(=O)(=O)C2)o1 (stereo not given) | / | / | -25.6% | / | /
CCOC(=O)CSc1nc(N2CCOCC2)c2c(c1C#N)CC(C)(C)OC2 | -10.9%[0.00184 µM] | -1.6% | -5.9% | -6.9% | ?
Cc1cccc(C(=O)NNc2ncnc3c2cnn3C)c1 | -2.8% | 49.3% | 6.8% | / | -71.8%
O=C(CN1CCN(C(=O)c2ccco2)CC1)Nc1cc(S(=O)(=O)N2CCCC2)ccc1Cl | / | -13.0% | / | / | /
Cc1nn(C)c(Cl)c1S(=O)(=O)N[C@@H](c1ccccc1)[C@]1(C)C[C@H]1[C@@H](C)C(=O)Nc1ccc2ccccc2c1 | -11.7% | -4.5% | -4.2% | ? | -19.8%
CCCn1c(=O)c2c(nc3n2CCN3c2ccc(C)cc2)n(C)c1=O | / | / | -2.1% | / | /
O=C(Nc1cccc(-c2cccc(Cl)c2)c1)C1CCN(Cc2ccccn2)CC1 | ? | 18.5% | ? | -8.1% | 4.7%
CCN(CC)C(=O)c1sc2c(c1C)c(=O)n(-c1ccc(C)c(C)c1)c(=O)n2CC(=O)Nc1ccc(OC)cc1OC | / | / | -5.6% | / | /
COc1ccc(C2CC(c3cccs3)=NN2C(=O)CSc2nc(=O)n3ccccc3n2)cc1 (stereo not given) | 13.1µM* | -19.9% | -0.5% | / | 8.28µM*
Cn1nnnc1NCc1ccccc1F | 31.8% | 0.0% | 2.9% | 21.3% | -9.3%
CC1Nc2ncnc(N3CCN(c4ccccc4)CC3)c2N(Cc2ccc(Br)cc2)C1=O (stereo not given) | 13.1µM* | -19.8% | -19.2% | / | ?
O=C(CSc1c[nH]c2ccccc12)N1CCCc2ccccc21 | -29.3% | 0.0% | 8.6% | -16.6% | -5.7%
COc1ccc(C2C=C(c3ccccc3)Nc3nc(NS(=O)(=O)c4ccccc4)nn32)cc1 (stereo not given) | / | / | -2.0% | / | /
Cc1ccc(/C=C/C(=O)Nc2ccc([N+](=O)[O-])cc2)o1 | -5.1% | -5.5% | 15.8µM* | -9.9% | -3.1%
CC(=O)Nc1ccc(NC(=O)c2ccc(C)c(S(=O)(=O)Nc3cccc(C)c3)c2)cc1 | 11.7µM* | -1.2% | -11.7% | 4.1% | 44.4%
CCOc1ccccc1C1CC(=O)NC(SCC)=C1C#N (stereo not given) | -10.3% | 42.5% | -1.2% | 2.0% | /
CC1=CC(C)(C)Nc2ccc(OC(=O)c3cccnc3)cc21 | 5.22µM* | -11.8% | -14.0% | -8.0% | /
Cc1cc(Cn2nc(-c3ccccc3C)cc2C(=O)O)on1 | 37.2% | 5.9% | -2.0% | / | 26.2%
Cc1ccc(CNC(=O)C2CCC(=O)N(CC3CCCCC3)C2)o1 (stereo not given) | 10.4% | -1.9% | 28.2µM* | 19.8% | ?
COc1cc(C(=O)NNC(=O)c2cc(-c3ccccc3)n[nH]2)cc(OC)c1C | ? | 75.7% | -10.4% | / | ?
Cc1cccc(CNC(=O)C2CCC(=O)N(CC3CCCCC3)C2)c1 (stereo not given) | / | -4.7% | / | / | /
Cc1nc(CCNC(=O)CC2C(=O)NCCN2Cc2ccoc2)nc2c1CCCC2 (stereo not given) | 21.7% | 18.8% | 28.2µM* | -2.7% | ?
Cc1ccc(/C=C/C(=O)Nc2ccc(Oc3ccccc3)cc2)o1 | 5.0% | -17.2% | 17.8µM* | -8.0% | ?
CCCCOc1ccc(S(=O)(=O)NCc2csc(C)n2)cc1 | -7.6% | 0.6% | -23.3% | -1.2% | 10.4µM*
SMILES | Pf growth 48h | AMA1-RON2 inh | Sm TGR inh | NS1 inh | Pf growth 96h
COCCn1c(SCC(=O)c2ccc3c(c2)OCCO3)nnc1C(C)C | 18.7% | -1.3% | ? | -20.6% | 15.2%
COc1ccc(-c2nnc3c4ccccc4c(C)nn23)cc1S(=O)(=O)N1CCN(CCO)CC1 | 4.65µM* | 3.3% | -12.2% | -0.2% | 2.62µM*
CN(CC(=O)Nc1cccc(F)c1)C(=O)c1ccccc1CCc1ccccc1 | 6.57µM* | -12.9% | 4.3% | / | ?
COc1cc2c(C#CCO)c(-c3ccc(C#N)cc3)oc(=O)c2cc1OC | / | 0.0% | / | / | /
O=C(CCC(=O)c1cccs1)NCc1cccnc1 | 25.3% | 7.4% | 0.5% | / | 0.0%
Cc1cc(C)n(-c2nc3ccccc3c(=O)n2OCc2ccc(Cl)cc2)n1 | ? | 1.0% | -1.2% | -9.7% | ?
COc1ccc(S(=O)(=O)NCCc2nnc3ccc(SCC(=O)Nc4cc(C)cc(C)c4)nn23)cc1 | / | / | -6.7% | / | /
O=C(COC(=O)CCSc1ccccc1Cl)NCc1ccco1 | 3.2%[5.75 µM] | -2.7% | 39.8µM* | -46.3% | 89.9%
O=C(CCO)c1ccc(O)cc1 | 7.8% | ? | 17.8µM* | -0.1% | 44.8%
CSc1nc(N(C)NC(=O)c2ccc(F)cc2)c2ccccc2n1 | 2.08µM* | -12.0% | 12.0% | 10.4% | 2.33µM*
COC(=O)c1cccc(NC(=O)c2ccccc2)c1 | 38.1% | 1.2% | 13.5% | -43.1% | 39.5%
NC(=O)NC(=O)C(Nc1ccc(N2CCCCC2)cc1)c1ccccc1 (stereo not given) | 101.1% | ? | ? | -6.3% | 131.2%
COc1cc([N+](=O)[O-])ccc1NC(=O)c1cccc(NC(=O)C(C)C)c1 | 4.4% | 2.4% | 0.5% | / | 49.9%
Cc1ccc(Cl)cc1N1CCN(C(=O)c2ccc3c(c2)N(Cc2ccc(F)cc2)CCS3)CC1 | / | / | 1.1% | / | /
O=C(CCc1nc2ccccc2c(=O)[nH]1)Nc1nnc(SCc2ccccc2F)s1 | 84.5% | 8.9% | -11.0% | / | 73.8%
NC(=O)C1(N2CCCCC2)CCN(CC(=O)Nc2cc(Cl)ccc2Cl)CC1 | 11.7µM* | 2.9% | -2.9% | -5.2% | 18.1%
COc1ccc(CCC(C)N2CCC(Oc3ccc(C(=O)N4CCCC4)cc3)CC2)cc1 (stereo not given) | 11.7µM* | -1.0% | 28.2µM* | ? | ?
C(=N\Nc1nc(-c2ccccn2)nc2ccccc12)/c1ccccc1 | 4.65µM* | / | 18.2% | 2.9% | 2.08µM*
Cc1cc(C)c(C)c(S(=O)(=O)N[C@@H](C)C(=O)OCc2cc(=O)n3cc(Br)ccc3n2)c1C | 7.0% | -3.3% | 5.2% | -37.6% | 25.0%
O=[N+]([O-])c1ccc(S(=O)(=O)Cc2ccccc2)c([N+](=O)[O-])c1 | / | / | / | -30.6% | /
Cc1cccc(NC(=O)CCn2nc(-c3ccccc3)c3ccccc3c2=O)c1 | / | / | 5.9% | / | /
CCCCC/C=C\C[C@H](O)/C=C/c1cccc(C[C@H](O)CCCCO)n1 | 13.1µM* | 35.5% | ? | -4.5% | ?
COc1ccc(NC(=O)c2csnn2)cc1Cl | / | / | -1.2% | / | /
O=C(CN1CCN(CC(=O)Nc2ccccc2Cl)CC1)NCC1(N2CCOCC2)CCCCC1 | 10.4µM* | -6.5% | -18.0% | / | ?

Bioassay records: PubChem BioAssay, National Center for Advancing Translational Sciences (NCATS)
